How the values were obtained:
Assay type in all cases: functional
[1] = target: Solute carrier family 2, facilitated glucose transporter member 1 (Homo sapiens) (UniProt P11166); test: ST_JUDE_LEISH: Cytotoxicity at 2uM final concentration against transgenic Leishmania Mexicana promastigotes LmGLUT1 that are glucose transport deficient and complemented with the human glucose transporter GLUT1. Activity is measured by DNA content using SYBR green in vitro
[2] = target: Hexose transporter 1 (Plasmodium falciparum) (UniProt O97467); test: ST_JUDE_LEISH: Cytotoxicity at 2uM final concentration against transgenic Leishmania Mexicana promastigotes LmPfHT that are glucose transport deficient and complemented with the Plasmodium falciparum hexose transporter. Activity is measured by DNA content using SYBR green in vitro
[3] = target: Glucose transporter (Leishmania mexicana) (UniProt O61059); test: ST_JUDE_LEISH: Cytotoxicity at 2uM final concentration against transgenic Leishmania Mexicana promastigotes LmGT2 that are glucose transport deficient and complemented with the L. Mexicana glucose transporter 2. Activity is measured by DNA content using SYBR green in vitro

Solute carrier family 2, facilitated glucose transporter member 1 (Homo sapiens), sequence (P11166 whole entry): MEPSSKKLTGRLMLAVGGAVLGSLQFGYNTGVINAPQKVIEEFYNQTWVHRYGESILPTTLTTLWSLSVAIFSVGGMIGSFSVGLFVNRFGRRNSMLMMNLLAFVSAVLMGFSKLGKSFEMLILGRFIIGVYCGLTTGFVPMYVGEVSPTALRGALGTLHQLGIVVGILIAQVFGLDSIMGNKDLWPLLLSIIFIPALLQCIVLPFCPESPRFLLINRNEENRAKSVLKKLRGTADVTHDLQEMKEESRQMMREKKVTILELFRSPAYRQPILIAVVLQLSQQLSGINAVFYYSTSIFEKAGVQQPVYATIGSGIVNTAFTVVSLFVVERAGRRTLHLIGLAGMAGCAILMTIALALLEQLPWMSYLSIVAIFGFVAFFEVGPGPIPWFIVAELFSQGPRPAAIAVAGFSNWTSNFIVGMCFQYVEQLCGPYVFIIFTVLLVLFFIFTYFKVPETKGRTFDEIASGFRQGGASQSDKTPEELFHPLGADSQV

Compound	inhibition [1]	inhibition [2]	inhibition [3]
CCN(CCCN1CCCCC1)c1cc(C)nc(Nc2cc(F)cc(F)c2)n1	5.16%	4.98%	4.62%
O=C(NC1CCCC1)c1cc2c(=O)n3ccccc3nc2[nH]/c1=N/CCc1ccccc1	11.5%	8.49%	5.94%
CCC(C)(CC)C(=O)n1ncc2c3c(N)nc(N)nc3ccc21	65.8%	79.2%	58.6%
OCCNc1nc(Nc2cccc(O)c2)nc2ccccc12	4.65%	3.14%	4.01%
O=C(CCc1c[nH]cn1)Nc1cccc(-c2ccc(-c3nc4ccccc4[nH]3)s2)c1	2.18%	4.04%	1.88%
Cc1ccc(NC(=O)NC2CCN(CCCCCNC(=O)/C=C/c3ccc(Cl)c(Cl)c3)CC2)cc1	0.42%	1.16%	-5.98%
FC(F)(F)c1ccc(N2CCCN(Cc3cccc(-c4ccccc4CNCc4ccc5c(c4)OCO5)c3)CC2)nc1	2.61%	-2.51%	-0.04%
CN(C)c1ccc(CN2CCC(CNC(=O)c3cc(-c4ccccc4Cl)cs3)C2)cc1 (stereo unspecified)	0.57%	-3.68%	0.7%
Cc1nn(C2CCS(=O)(=O)C2)c(C)c1C1Nc2ccccc2C(=O)N1Cc1ccc2c(c1)OCO2 (stereo unspecified)	-0.66%	-0.19%	-1.17%
COc1ccc2nccc([C@@H](O)CN3CCC(NC(=O)c4[nH]c5ccccc5c4-c4ccccc4)CC3)c2c1	28.3%	49.7%	12.8%
O=[N+]([O-])c1cc2c(cc1C=NNc1nc(=Nc3ccccc3)[nH]c(=Nc3ccccc3)[nH]1)OCO2	1.53%	1.47%	-2.69%
CC(=O)Nc1ccc(C(=O)Nc2cccc(-c3ccc(-c4nc5ccccc5[nH]4)cc3)c2)cn1	4.19%	3.31%	5.92%

— ChEMBL document CHEMBL3433997, “St. Jude Leishmania screening dataset” (2016)
